A short description of experiment [1]: compounds altering circadian rhythm period length – cell-based, LOPAC library, luminescence reporter (AID 2774; call rule not given here;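 further: values are relative to mean of DMSO wells on each plate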). The following applies: circadian reporter cells, at 7 µM, actives lie on both sides.
Experiment [2] is described as follows: growth inhibition, single agent or in combination, cell-based, chromothripsis tumors, cisplatin or BGB combos (AID 1671449).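 Further: cells exposed for 96 hours; 0% = vehicle DMSO and 100% = killing by high DMSO.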 The settings on record: LFS_MB_P medulloblastoma cells.
A short description of experiment [3]: growth inhibition, single agent and combos, cell-based, chromothripsis tumors, cisplatin or BGB combos (AID 1671450).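 Further: cells exposed to compound for four days; 0% = vehicle DMSO and 100% = cell killing by high DMSO.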 The following applies: HDN33 neuroblastoma cells, stronger effect = higher value.
Experiment [4] is described as follows: growth inhibition, single agents and combos, ICB984, cell-based, cisplatin or BGB combos, synergistic combos for chromothripsis tumors (AID 1671451; call rule not given here;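 further: cells exposed for 96 hours before readout; 0% = vehicle DMSO and 100% = killing by high DMSO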). The following applies: ICB984 medulloblastoma cells, drug combinations, stronger effect = higher value.
Experiment [5] can be described thus: growth inhibition, single agents and combos, LFS_MB_1R, cell-based, cisplatin or BGB combos, synergistic combos for chromothripsis tumors (AID 1671452).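 Further: cells exposed for 96 hours before readout.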 The settings on record: LFS_MB_1R medulloblastoma cells, stronger effect = higher value.
The nature of experiment [6]: growth inhibition, single agents and combos, HTB85, cell-based, BGB or cisplatin IC20 combos, synergistic combos for chromothripsis tumors (AID 1671453).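 Further: cells exposed for 96 hours before readout; 0% = vehicle DMSO and 100% = high DMSO killing control.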 The following applies: HTB85 osteosarcoma cells, drug combinations, stronger effect = higher value.
The nature of experiment [7]: growth inhibition, single agents and combos, CRL2098, cell-based, BGB or cisplatin IC20 combos, synergistic combos for chromothripsis tumors (AID 1671454).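 Further: cells exposed for 96 h before readout; 0% = vehicle DMSO and 100% = killing by high DMSO.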 The settings on record: CRL2098 osteosarcoma cells, drug combinations, stronger effect = higher value.
A short description of experiment [8]: growth inhibition, single agents and combos, HD-MB03, cell-based, BGB or cisplatin IC20 combos, synergistic combos for chromothripsis tumors (AID 1671455; in the data active means inhibition above about 83%;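 further: 0% = vehicle DMSO and 100% = high DMSO as cytotoxic control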). The settings on record: HD-MB03 medulloblastoma cells, stronger effect = higher value.
Experiment [9] in a line: growth inhibition, single agents and combos, UWB1.289, cell-based, BGB or cisplatin combos, synergistic combos for chromothripsis tumors (AID 1671456).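 Further: cells exposed to compound for four days; 0% = vehicle DMSO and 100% = killing by high DMSO.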 The settings on record: UWB1.289 ovarian carcinoma cells, stronger effect = higher value.
The nature of experiment [10]: growth inhibition, single agents and combos, LFS_MB_2R, cell-based, cisplatin combos, synergistic combos for chromothripsis tumors (AID 1671457).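 Further: cells exposed to compound for four days before readout.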 The settings on record: LFS_MB_2R medulloblastoma cells, stronger effect = higher value.
Experiment [11] in a line: growth inhibition, MDA-MB-436, cell-based, BGB or cisplatin combos, synergistic combos for chromothripsis tumors (AID 1671458; call rule not given here;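 further: cells exposed for 96 hours; 0% = vehicle DMSO and 100% = killing by high DMSO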). The settings on record: MDA-MB-436 breast carcinoma growth inhibition, drug combinations, stronger effect = higher value.
Experiment [12] in a line: UWB1.289_BRCA1 ovarian cancer growth, cell-based, BGB or cisplatin combinations (AID 1671459). The following applies: UWB1.289 BRCA1 ovarian carcinoma, drug combinations, stronger effect = higher value.
Experiment [13] is described as follows: drug combination toxicity in non-malignant astrocytes – cell-based, BGB or cisplatin IC20 combos, cytotoxicity control for chromothriptic childhood tumor combination screen (AID 1671460).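 Further: cells exposed to compounds for 96 hours before viability readout; 0% = vehicle and 100% = killing control.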 The settings on record: Human astrocytes, viability inhibition, drug combinations, at 0.5 µM, stronger effect = higher value.
The nature of experiment [14]: BT084 cell growth, single and combined drugs, ICGC_MB145, cisplatin and BGB IC40 combos (AID 1671461).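 Further: cells exposed to drugs for 96 hours; 0% = vehicle DMSO and 100% = high DMSO full killing control.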 The following applies: BT084 medulloblastoma cells, drug combinations, stronger effect = higher value.
The nature of experiment [15]: RCMB18 cell growth, single agent and combined, cisplatin and BGB IC40 combos (AID 1671462).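 Further: cells exposed to compound for four days.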 The following applies: RCMB18 medulloblastoma cells, stronger effect = higher value.
Experiment [16] can be described thus: CRL1545 cell growth, single agent and combined, cisplatin and BGB IC20 combos (AID 1671464).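 Further: cells exposed to compound for 96 hours before readout; 0% = vehicle DMSO and 100% = high DMSO killing control.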 The following applies: CRL1545 osteosarcoma cells, stronger effect = higher value.
Experiment [17] is described as follows: galactose survival enhancers in mitochondrial complex I cybrids – cell-based, galactose medium, ATP luminescence, primary screen (AID 1645843;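 active means z-score of at least 1.8 in each of two replicates, scored against plate mean and spread of sample wells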;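 further: positive z means more ATP and so rescue of galactose-driven cybrid death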). The following applies: complex I mutant cybrid cells, 72 h, stronger effect = higher value.
Setting [18] is: measured here: combination with BGB IC40, at 0.05 µM.
The mark [19] stands for this setting: measured here: with BGB IC20 combination, at 0.5 µM.
[20] abbreviates: measured here: with cisplatin IC20 combination, at 0.5 µM.
Where [21] appears, read: measured here: combination with cisplatin, at 0.5 µM.
The mark [22] stands for this setting: measured here: combination with cisplatin, at 5 µM.

Activity calls are given as the source filed them. Unless noted, no stated cut-off is given here; in the data, active means inhibition above about 80%; inactive means the rest.

What is called inhibition is the relative decrease from the control value, in per cent.

Consider `COc1cc(CCN)ccc1O`, for which the period change in experiment [1] is -0.1 h (inactive).
`O=P(O)(NCCCl)NCCCl`: the inhibition in experiment [2] (at 0.5 µM, stronger effect = higher value) was -22.2% (inactive); in [2] (measured here: combination with BGB IC20, at 0.005 µM) it was -18.1%; in experiment [2] (measured here: combination with BGB IC40, at 0.005 µM), -19.6%; in experiment [2] (setting [18]) it was -1.01%; in experiment [2] (measured here: combination with cisplatin, at 0.5 µM, stronger effect = higher value), -31.9%; in experiment [2] (measured here: combination with cisplatin, at 5 µM, stronger effect = higher value), -32.1%. Moreover, the inhibition in experiment [3] (BGB combo, at 5 µM) was -3.04%; in [3] (at 0.5 µM) it was -31.2% (inactive); in experiment [3] (cisplatin combo, at 5 µM), -23.7%; in experiment [3] (setting [19]) it was -28%; in experiment [3] (setting [20]) it was -30.2%; in experiment [3] (single agent, at 5 µM), -43.4%. For the same molecule, the inhibition in experiment [4] (BGB IC20 combo, at 0.005 µM) is -17.4%; in experiment [4] (BGB IC40 combo, at 0.005 µM), -58.7%; in experiment [4] (BGB IC40 combo, at 0.05 µM), -40.4%; in experiment [4] (at 0.5 µM), -24.2% (inactive); in experiment [4] (cisplatin combo, at 0.05 µM) it was -45.9%; in [4] (cisplatin combo, at 0.5 µM), -25.8%. Moreover, the inhibition is -10.7% in experiment [4] (cisplatin combo, at 5 µM); 3.71% in [4] (measured here: 5 uM single agent, at 5 µM); -40.6% (inactive) in experiment [5] (at 0.5 µM); -43.7% in experiment [5] (setting [18]); -71.6% in experiment [5] (setting [21]); -97.5% in experiment [5] (setting [22]). Moreover, the inhibition in experiment [6] (at 0.5 µM) is -29.6% (inactive); in [6] (measured here: with BGB IC20, at 0.5 µM), -31.2%; in [6] (measured here: with BGB IC20, at 5 µM) it was 0.766%; in experiment [6] (measured here: with cisplatin IC20, at 0.5 µM) it was -42.4%; in [6] (measured here: with cisplatin IC20, at 5 µM) it was 5.56%; in experiment [6] (single agent, at 5 µM), -6.89%. Besides, the inhibition was -58.4% (inactive) in [7] (at 0.5 µM); -43.5% in [7] (measured here: combination with BGB at IC20, at 0.5 µM); -12.2% in experiment [7] (measured here: combination with cisplatin at IC20, at 0.5 µM); -20.7% (inactive) in [8] (at 0.5 µM); -26.7% in experiment [8] (measured here: combo with BGB at IC20, at 0.5 µM); -18.9% in experiment [8] (measured here: combo with cisplatin at IC20, at 0.5 µM). Also, the inhibition in experiment [9] (at 0.5 µM) is -15.1% (inactive); in [9] (measured here: inhibition with BGB combination, at 0.05 µM), -6.88%; in experiment [9] (measured here: inhibition with cisplatin combination, at 0.05 µM) it was -8.03%; in experiment [10] (at 0.5 µM), -16.7% (inactive); in [10] (setting [21]), -19.3%; in experiment [10] (setting [22]), -26.8%. The inhibition in experiment [11] (at 0.5 µM) is -14.5% (inactive); in experiment [11] (measured here: BGB combination, at 0.5 µM), -12.5%; in [11] (measured here: BGB combination, at 5 µM) it was -5.62%; in experiment [11] (measured here: cisplatin combination, at 0.5 µM) it was -16%; in [11] (measured here: cisplatin combination, at 5 µM), -15.6%; in experiment [12] (BGB combination, concentration series, at 5 µM), -1.33%. The inhibition is -15.6% (inactive) in [12] (at 0.5 µM); -23% in [12] (cisplatin combination, concentration series, at 5 µM); -6.45% (inactive) in [13]; -2.47% in experiment [13] (measured here: combo with BGB IC20); -6.44% in experiment [13] (measured here: combo with cisplatin IC20); -3.8% (inactive) in [14] (at 0.5 µM). For the same molecule, the inhibition is 2.29% in experiment [14] (cisplatin combination, at 0.5 µM); -12.8% in [14] (cisplatin combination, at 5 µM); -21.5% in experiment [14] (measured here: BGB IC40 combination 0.05 uM, at 0.05 µM); -15.7% in experiment [14] (single agent, at 5 µM); -17.3% (inactive) in experiment [15] (at 0.5 µM); 5.67% in experiment [15] (cisplatin combo, at 5 µM). The inhibition in [15] (measured here: BGB IC40 combination, at 0.05 µM) was -4.66%; in [15] (setting [21]), -18.6%; in experiment [15] (single agent, at 5 µM), -40.3%; in experiment [16] (at 0.5 µM), -42.1% (inactive); in [16] (setting [19]) it was -36.5%; in experiment [16] (setting [20]), -44.9%. Besides, the inhibition in experiment [16] (single agent, at 0.05 µM) was -55%; in experiment [16] (single agent, at 5 µM) it was -25.3%.
In the case of `O=C(CCCN1CCC2(CC1)C(=O)N(CCc1ccc(N=C=S)cc1)CN2c1ccccc1)c1ccc(F)cc1`, the period change in experiment [1] is 0.03 h (inactive).
As to `CN1CCC(N(C)CCC2CCOCC2)CC1`, the z-score in experiment [17] is 0.38 (inactive).
Still for that read-out and setting: the value for `CC1(C)C(C(=O)N2CCC(n3cc(C4CC4)nn3)CC2)C1(C)C` was -0.525 (inactive).
On to `COc1ccc(CCN)cc1O`, for which the period change in experiment [1] is 0.08 h (inactive).
Regarding `CCN(CC)C(=O)N[C@@H]1C=C2c3cccc4[nH]cc(c34)C[C@H]2N(C)C1`, the period change in experiment [1] is 0.415 h (inactive).
Still for that read-out and setting: to `CC[C@@H]1/C=C/C=C/C[C@H](C)[C@@H](O)[C@](C)(O)C(=O)[C@H](C)[C@@H](O)[C@H](C)C(=O)[C@H](C)[C@@H](O)[C@H](C)/C=C/C(=O)O[C@H]2[C@@H](C)[C@@H](CC1)O[C@@]1(CC[C@@H](C)[C@@H](CC(C)O)O1)[C@@H]2C` (stereo partly specified) belongs -1.77 h (inactive).
Same read-out and setting: the value for `C[C@]12CC[C@H]3[C@@H](CCC4C[C@H](O)CC[C@@]43C)[C@@H]1CC[C@@H]2O` (stereo partly specified) was 0.065 h (inactive).

Source of the values: PubChem BioAssay.
